Test results reported in PubChem BioAssay (Tox21).
Values without a mark were called inactive. The source made the active and inactive calls. Calls follow the shape of the dose curve; as a rule, active = well fitted curve in the direction sought with a large enough effect in the repeat runs; inconclusive = weak or mixed curves; inactive = flat fitted curve, though single readings scatter.

Assay: qHTS assay to test for compound auto fluorescence at 535 nm (green) in HepG2 cells (AID 720675)
Settings: green autofluorescence 485/535 nm, 1 h; series mostly up to 46 µM; fluorescence, % of fluorescein control: at the top concentration
% is scaled to controls: 0 for no effect and ±100 for the full control effect.

Compound	fluorescence, % of fluorescein control	outcome
C[N+](C)(C)CCCCCC[N+](C)(C)C	-0.152%	
NS(=O)(=O)c1cc2c(cc1Cl)NC(C1CC3C=CC1C3)NS2(=O)=O (stereo not given)	0.0257%	
OCCOc1ccc(OCCO)cc1	0.0449% [at 95.7 µM]	
COC(C)(C)CCCC(C)CC=O (stereo not given)	-0.172% [at 91.3 µM]	
CCOC(=O)CCC(C)=O	0.16% [at 91.3 µM]	
NC(=O)COCCN1CCN(C(c2ccccc2)c2ccc(Cl)cc2)CC1 (stereo not given)	0.0141%	
C=CCCCCCCCCC=O	0.112% [at 91.3 µM]	
NS(=O)(=O)c1ccc(C(=O)O)cc1	0.134%	
CC[N+](C)(C)c1cccc(O)c1	-0.153% [at 18.6 µM]	
O=C(O)CCCc1ccccc1	-0.0204%	
CC(=O)c1ccccc1O	0.0538% [at 91.3 µM]	
Cc1cccn2c(=O)c(-c3nnn[nH]3)cnc12	-0.231%	
c1ccc([C@H]2CN3CCSC3=N2)cc1	0.0707%	
CC(C[N+](C)(C)C)OC(N)=O (stereo not given)	-0.0132%	
CCCCCCCCS(=O)(=O)Cl	-0.0153% [at 91.3 µM]	
O=[N+]([O-])c1ccc(F)cc1F	0.0069% [at 91.3 µM]	
CC(=O)OCC(=O)[C@@]1(O)CCC2C3CCC4=CC(=O)CC[C@]4(C)C3[C@@H](O)C[C@@]21C (stereo not given in full)	0.138%	
COC(=O)c1c(Cl)c(Cl)c(C(=O)OC)c(Cl)c1Cl		inactive
O=C1CCCC(=O)C1	-0.0021% [at 91.3 µM]	
CCOC(=O)c1ccc(C)cc1	0.0874% [at 91.3 µM]	
O=C(CCCN1CCN(c2ccccn2)CC1)c1ccc(F)cc1	0.0066%	
CC1(C)C(O)C(C)(C)C1O (stereo not given)	0.0555% [at 91.3 µM]	
CC/C=C\CC/C=C/C(OCC)OCC	-0.0656% [at 91.3 µM]	
COc1c(N2C[C@@H]3CCCN[C@@H]3C2)c(F)cc2c(=O)c(C(=O)O)cn(C3CC3)c12		inactive
COC(=O)[C@@H](N)Cc1ccc(O)c(O)c1	0.0216%	
